The record followed here is PubChem BioAssay (NCI).

Molecules are shown by their SMILES. Compounds without any hit were thinned out: in the full panel of roughly 83,000, 20% have a hit.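 Single-dose data. Exposure time 48 hours. Values below 10 considered active.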 Unmarked numbers belong to inactive results. The source made the active and inactive calls.

Some test systems named below: SR leukemia; RPMI-8226 leukemia; OVCAR-8 ovarian; OVCAR-5 ovarian; OVCAR-4 ovarian; SK-OV-3 ovarian; IGROV1 ovarian; OVCAR-3 ovarian; NCI/ADR-RES ovarian.
Holding throughout (experiment): NCI-60 one-dose screen, 48 h (100 = growth as untreated, 0 = no growth, -100 = all killed)
Conditions in all cases: 10 µM unless noted

On to `Cc1sc2nc(NCCc3cccs3)[nH]c(=O)c2c1C`, for which the growth is 72.1% in the assay on SR leukemia; 86.7% in the assay with RPMI-8226 leukemia; 87.4% with OVCAR-8 ovarian; 97.8% with OVCAR-5 ovarian; 95.6% with OVCAR-4 ovarian; 79% in the assay with SK-OV-3 ovarian. Moreover, the growth in the assay on IGROV1 ovarian was 101%; in the assay with OVCAR-3 ovarian it was 106%; with NCI/ADR-RES ovarian, 85.2%.

In the case of `CC(=O)N1N=C(c2ccc(Cl)cc2)CC1c1c(C)nn(-c2ccccc2)c1N(C)Cc1ccccc1` (stereo unspecified), the growth is 72.4% in the assay with SR leukemia; 46.8% in the assay on RPMI-8226 leukemia; 80.9% with OVCAR-8 ovarian; 97.9% with OVCAR-5 ovarian; 80% in the assay on OVCAR-4 ovarian; 70.6% in the assay on SK-OV-3 ovarian. The growth in the assay on IGROV1 ovarian is 63.7%; in the assay with OVCAR-3 ovarian it was 81.9%; in the assay with NCI/ADR-RES ovarian, 64.1%.

For `NS(=O)(=O)c1ccc(-n2ncc3c(NC4CCCCC4)ncnc32)cc1`, the growth in the assay on SR leukemia was 63.1%; in the assay with RPMI-8226 leukemia, 91%; in the assay with OVCAR-8 ovarian, 89.2%; in the assay on OVCAR-5 ovarian, 90.9%; in the assay with OVCAR-4 ovarian, 97.9%; in the assay with SK-OV-3 ovarian, 108%. Moreover, the growth in the assay with IGROV1 ovarian was 78%; with OVCAR-3 ovarian, 128%; in the assay with NCI/ADR-RES ovarian, 88.6%.

With `COC(=O)[C@H](CCCCNC(=O)OCc1ccccc1)NC(=O)[C@@H](NC(=O)Nc1cc(C(F)(F)F)cc(C(F)(F)F)c1)C(C)C`, the growth was -23.3% [100 µM] (active) in the assay with SR leukemia; -20.6% [100 µM] (active) in the assay with RPMI-8226 leukemia; -22.1% [100 µM] (active) in the assay on OVCAR-8 ovarian; 41.6% [100 µM] with OVCAR-5 ovarian; -68.8% [100 µM] (active) in the assay on OVCAR-4 ovarian; -23.4% [100 µM] (active) with SK-OV-3 ovarian. Further, the growth with IGROV1 ovarian was -61% [100 µM] (active); in the assay on OVCAR-3 ovarian, -92.5% [100 µM] (active); in the assay with NCI/ADR-RES ovarian it was 60.4% [100 µM].

For the compound `COc1ccc(C2=NN(C(C)=O)C(c3cccc(Nc4ccnc5cc(Cl)ccc45)c3)C2)cc1` (stereo unspecified), the growth was -8.23% (active) in the assay with SR leukemia; 41% in the assay with RPMI-8226 leukemia; 50% in the assay on OVCAR-8 ovarian; 87.2% in the assay with OVCAR-5 ovarian; 42% with OVCAR-4 ovarian; 52.9% in the assay on SK-OV-3 ovarian. For the same compound, the results for the growth in the assay with IGROV1 ovarian, with OVCAR-3 ovarian and in the assay with NCI/ADR-RES ovarian were 65.7%, 59.3% and 43.6%, respectively.

As to `CC1CC=CCC1C1OCC(C)(C)CO1` (stereo unspecified), the growth in the assay on SR leukemia is 96.4%; in the assay with RPMI-8226 leukemia, 97.2%; with OVCAR-8 ovarian, 98.6%; with OVCAR-5 ovarian it was 104%; with OVCAR-4 ovarian it was 108%; in the assay with SK-OV-3 ovarian, 110%. In addition, the growth is 101% in the assay with IGROV1 ovarian, 109% with OVCAR-3 ovarian and 108% in the assay with NCI/ADR-RES ovarian.

Consider `Cc1[nH]ccc2cc3nc4ccccc4c3cc12`, for which the growth in the assay on SR leukemia was 3.33% (active); with RPMI-8226 leukemia, 15.9%; in the assay on OVCAR-8 ovarian, 20.6%; in the assay on OVCAR-5 ovarian, 42%; with OVCAR-4 ovarian it was 38.4%; in the assay with SK-OV-3 ovarian it was 34.7%. Further, the values for the growth in the assay on IGROV1 ovarian, in the assay on OVCAR-3 ovarian and with NCI/ADR-RES ovarian were 23.6%, 41.6% and 24.9%, respectively.

For `O=C(Nc1nc2c(C(F)(F)F)cccc2s1)c1cc(Cl)ccc1O`, the growth in the assay with SR leukemia is 7.18% (active); in the assay on RPMI-8226 leukemia, -22.7% (active); with OVCAR-8 ovarian it was 6.2% (active); with OVCAR-5 ovarian it was 29.3%; with OVCAR-4 ovarian it was 21.8%; with SK-OV-3 ovarian it was -8.89% (active). For the same compound, the growth in the assay with IGROV1 ovarian was 24.2%; in the assay with OVCAR-3 ovarian, 10.1%; with NCI/ADR-RES ovarian, 1.26% (active).

Regarding `NS(=O)(=O)c1ccc(-n2nc(-c3ccc(Br)cc3)ccc2=O)cc1`, the growth in the assay with SR leukemia is 21.1% [100 µM]; with RPMI-8226 leukemia it was 85.7% [100 µM]; in the assay on OVCAR-8 ovarian, 88.2% [100 µM]; in the assay on OVCAR-5 ovarian it was 94.7% [100 µM]; in the assay on OVCAR-4 ovarian, 89.4% [100 µM]; in the assay with SK-OV-3 ovarian it was 25% [100 µM]. Besides, the growth with IGROV1 ovarian is 50.2% [100 µM]; with OVCAR-3 ovarian, 70.9% [100 µM]; in the assay on NCI/ADR-RES ovarian, 57% [100 µM].

Take `COc1cc(C2CC(C3C(=O)N(C)C(=O)N(C)C3=O)=NN2C=O)cc(OC)c1OC` (stereo unspecified): the growth was 105% in the assay on SR leukemia; 99.7% with RPMI-8226 leukemia; 93.9% in the assay on OVCAR-8 ovarian; 107% in the assay on OVCAR-5 ovarian; 107% in the assay with OVCAR-4 ovarian; 76.4% in the assay on SK-OV-3 ovarian. The growth with IGROV1 ovarian is 110%; in the assay on OVCAR-3 ovarian it was 107%; in the assay with NCI/ADR-RES ovarian, 99.8%.

For the compound `FC(F)(F)c1ccc(-c2cnc(-c3nn[nH]n3)nc2NC2CCCCCC2)cc1`, the growth in the assay on SR leukemia is 15.1% [50 µM]; in the assay with RPMI-8226 leukemia it was 34.5% [50 µM]; in the assay on OVCAR-8 ovarian it was 42.4% [50 µM]; in the assay on OVCAR-5 ovarian, 101% [50 µM]; in the assay on OVCAR-4 ovarian it was 60.8% [50 µM]; in the assay on SK-OV-3 ovarian it was 86.1% [50 µM]. Moreover, the growth with IGROV1 ovarian is 52.7% [50 µM]; in the assay with OVCAR-3 ovarian, 31% [50 µM]; in the assay with NCI/ADR-RES ovarian, 30.8% [50 µM].

On to `COC(=O)[C@H](Cc1cn(C)cn1)NC(=O)[C@H](Cc1ccccc1)NC(=O)Nc1cc(C(F)(F)F)cc(C(F)(F)F)c1`, for which the growth in the assay with SR leukemia is -39% [100 µM] (active); in the assay on RPMI-8226 leukemia it was -58.8% [100 µM] (active); in the assay on OVCAR-8 ovarian, -87.9% [100 µM] (active); in the assay on OVCAR-5 ovarian, -94% [100 µM] (active); with OVCAR-4 ovarian, -87.1% [100 µM] (active); in the assay with SK-OV-3 ovarian, -100% [100 µM] (active). Also, the growth was -56.3% [100 µM] (active) in the assay with IGROV1 ovarian, -99.1% [100 µM] (active) in the assay on OVCAR-3 ovarian and 4.87% [100 µM] (active) with NCI/ADR-RES ovarian.

With `Cc1sc2nc(NCc3ccccc3)[nH]c(=O)c2c1C`, the growth was 14.4% in the assay on SR leukemia; 49.6% with RPMI-8226 leukemia; 59.7% in the assay on OVCAR-8 ovarian; 70.5% in the assay on OVCAR-5 ovarian; 91.7% with OVCAR-4 ovarian; 50.8% in the assay on SK-OV-3 ovarian. Further, the growth with IGROV1 ovarian was 67.9%; in the assay on OVCAR-3 ovarian, 40.7%; with NCI/ADR-RES ovarian it was 31.2%.

`O=C(CSc1nnc(-c2cc(-c3ccccc3)nc3ccccc23)o1)c1ccc(Br)cc1`: the growth with SR leukemia is 83.7%; in the assay on RPMI-8226 leukemia, 109%; in the assay on OVCAR-8 ovarian it was 100%; in the assay on OVCAR-5 ovarian it was 104%; with OVCAR-4 ovarian, 106%; with SK-OV-3 ovarian it was 112%. Further, the growth in the assay on IGROV1 ovarian was 102%; in the assay with OVCAR-3 ovarian it was 108%; in the assay with NCI/ADR-RES ovarian it was 107%.
